Shown are actives, neighbours in structure and some others; about 2.3% of the full set was active somewhere.
M1 PAM: human M1 muscarinic receptor positive allosteric modulators, primary screen, CHO-K1 cells, Fluo-8 calcium fluorescence, 1536-well. Muscarinic acetylcholine receptor M1 (Homo sapiens), P11229. CHO-K1 hM1, ACh EC20; 0% = ACh EC20, 100% = maximal ACh. activation, % at 3 µM. hit rate 0.088% among 360,000; in the data active = activation above about 19%, passing the limit was not always enough
Target sequence (P11229 whole entry, looked up): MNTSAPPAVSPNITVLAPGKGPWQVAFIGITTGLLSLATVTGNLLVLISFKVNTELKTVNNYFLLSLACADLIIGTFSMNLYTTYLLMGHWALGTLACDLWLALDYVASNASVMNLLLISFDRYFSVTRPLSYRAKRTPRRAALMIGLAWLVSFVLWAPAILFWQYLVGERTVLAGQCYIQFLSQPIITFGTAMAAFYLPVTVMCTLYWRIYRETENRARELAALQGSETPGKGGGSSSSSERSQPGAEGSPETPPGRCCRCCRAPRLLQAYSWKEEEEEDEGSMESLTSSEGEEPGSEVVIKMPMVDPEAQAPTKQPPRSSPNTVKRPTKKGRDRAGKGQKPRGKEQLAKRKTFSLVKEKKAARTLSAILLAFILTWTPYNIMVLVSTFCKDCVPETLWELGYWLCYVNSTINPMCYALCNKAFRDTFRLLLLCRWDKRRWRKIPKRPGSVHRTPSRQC
M1 PAM parental: nonselective calcium activators in parental CHO-K1 cells, primary screen, counter-screen for M1 PAM project, cell-based, Fluo-8 calcium fluorescence, full deck, 1536-well | ATP EC20; 0% at ATP EC20, 100% at ATP max | activation, % at 3 µM | hit rate 0.02% among 360,000;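 active = activation above the run cutoff, the mean activation of all test compounds plus 3 SD, cut at about 40% in these data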;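 note: peak over basal fluorescence ratio in a 140 s read after ATP addition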
M1 ag: human M1 muscarinic receptor agonists, primary screen, Fluo-8 calcium fluorescence, CHO-K1 cells, HTS; Muscarinic acetylcholine receptor M1 (Homo sapiens), P11229; CHO-K1 hM1, agonist mode; 0% DMSO, 100% acetylcholine EC100; activation, % at 3 µM; hit rate 0.33% among 360,000;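 active = activation above the run's mean compound activation plus 3 SD, cut at about 16% in these data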;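 note: peak over basal fluorescence ratio within a 140 s kinetic read after compound addition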
M1 ag parental: counter-screen for M1 agonists: effect in parental CHO-K1 cells; Fluo-8 calcium fluorescence; scaled to maximal ATP response, vehicle zero; activation, % at 3 µM; hit rate 0.48% among 360,000; AID 602248, 2012; in the data active = activation above about 15%;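 note: untransfected CHO-K1 host cells lacking M1 receptor as counterscreen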
CHO-K1 Ca antag: nonselective inhibitor or artifact in parental CHO-K1 cells. ATP-induced calcium, Fluo-8 fluorescence. inhibition, % at 3 µM. hit rate 0.6% among 360,000;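 active = inhibition above a per-plate cutoff, the plate's mean sample inhibition plus 3 SD, cut at about 24% in these data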;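 note: 0% = DMSO plus EC80 ATP and 100% = DMSO alone without ATP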
CHRM1 antagonist: human M1 muscarinic receptor antagonists, primary screen, CHO-K1 cells, Fluo-8 calcium fluorescence, 1536-well; Muscarinic acetylcholine receptor M1 (Homo sapiens), P11229; inhibition, % at 3 µM; hit rate 1.3% among 360,000; AID 588852, 2011; CHO-K1 hM1, ACh EC80 antagonist;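 active = percent inhibition above its own plate's cutoff, namely the mean of that plate's compound wells plus 3 SD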;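 note: peak over basal fluorescence ratio during 140 s after agonist addition; 0% = ACh EC80 plus DMSO and 100% = DMSO alone without agonist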
Active calls of the source: *.

What do the screens show for `COc1ccc(C(=O)NC2CC3CCCC(C2)N3Cc2ccccc2)cc1` (stereo not given)?
M1 PAM: -11.6; M1 PAM parental: -21.1; M1 ag: -8.8; M1 ag parental: -0.3; CHO-K1 Ca antag: 2.9; CHRM1 antagonist: 10.2

How did Cn1nc(C(F)(F)F)c(C(=O)Nc2ccc(F)cc2F)c1Sc1cccc(Cl)c1 do in these assays?
M1 PAM: -16.1; M1 PAM parental: 1.8; M1 ag: -8.1; M1 ag parental: -0.3; CHO-K1 Ca antag: -1.3; CHRM1 antagonist: 10.7

How did O=S(=O)(c1ccc2c(c1)OCCO2)N1CCC(n2nnc3cc(C(F)(F)F)ccc32)CC1 do in these assays?
M1 PAM: -10.1; M1 PAM parental: 11.3; M1 ag: 1.3; M1 ag parental: 6.0; CHO-K1 Ca antag: 16.5; CHRM1 antagonist: 30.6*

How did Cc1ccc(C)c(N2CCN(C(=O)CCS(=O)(=O)c3ccc4c(c3)NC(=O)CO4)CC2)c1 do in these assays?
M1 PAM: -9.6; M1 PAM parental: 3.2; M1 ag: 6.4; M1 ag parental: 16.6*; CHO-K1 Ca antag: -2.8; CHRM1 antagonist: 22.3

Results for CCOC(=O)c1ccc(NC(=O)COC)cc1 ?
M1 PAM: 5.7; M1 PAM parental: 18.2; M1 ag: -4.8; M1 ag parental: 0.6; CHO-K1 Ca antag: -8.6; CHRM1 antagonist: -6.4

What do the screens show for `Cc1ccc(OCC(=O)Nc2ccc(S(=O)(=O)N3CCOCC3)cc2)c([N+](=O)[O-])n1`?
M1 PAM: -0.3; M1 PAM parental: 13.2; M1 ag: -7.8; M1 ag parental: 1.3; CHO-K1 Ca antag: -7.4; CHRM1 antagonist: -0.9

What do the screens show for `CC1(c2ccccc2)NC(=O)N(CC(=O)Nc2ccccc2N2CCCC2)C1=O` (stereo not given)?
M1 PAM: 8.0; M1 PAM parental: -30.4; M1 ag: 16.2*; M1 ag parental: 3.2; CHO-K1 Ca antag: 12.7; CHRM1 antagonist: -2.3

What do the screens show for `CCOC(=O)c1ccccc1Cc1nc2ccccc2c(=O)[nH]1`?
M1 PAM: -26.0; M1 PAM parental: 10.5; M1 ag: -8.2; M1 ag parental: -0.2; CHO-K1 Ca antag: -2.3; CHRM1 antagonist: 98.0*

What do the screens show for `CCOc1ccc(-c2c(C(=O)N/N=C(\C)c3cccs3)nnn2-c2nonc2N)cc1`?
M1 PAM: 7.3; M1 PAM parental: 13.2; M1 ag: 6.7; M1 ag parental: 1.9; CHO-K1 Ca antag: -19.3; CHRM1 antagonist: -5.9

Results for CN1C(=O)/C(=C/c2ccccc2OCc2ccc(F)cc2)N(C)C1=S ?
M1 PAM: -22.5; M1 PAM parental: -3.9; M1 ag: -10.1; M1 ag parental: -0.8; CHO-K1 Ca antag: -0.9; CHRM1 antagonist: 100.2*

Results for CN1CCN(C(CNC(=O)C(=O)NC2CCCC2)c2ccc(F)cc2)CC1 (stereo not given) ?
M1 PAM: 7.0; M1 PAM parental: -3.4; M1 ag: -7.6; M1 ag parental: 0.0; CHO-K1 Ca antag: 52.5*; CHRM1 antagonist: -7.5

What do the screens show for `CC(=O)N1CCc2[nH]c3ccccc3c2C1`?
M1 PAM: 8.8; M1 PAM parental: -3.6; M1 ag: -1.5; M1 ag parental: -1.0; CHO-K1 Ca antag: 14.5; CHRM1 antagonist: 3.9

Results for Cc1[nH]nc2c1/C(=N\O)CC(C)(C)C2 ?
M1 PAM: 5.9; M1 PAM parental: 20.7; M1 ag: -4.5; M1 ag parental: 0.6; CHO-K1 Ca antag: -12.8; CHRM1 antagonist: -12.6

How did Cc1ccc(S(=O)(=O)N(C)C[C@@H]2OCCCC[C@H](C)Oc3ccc(NC(=O)Nc4ccc(F)cc4)cc3C(=O)N([C@H](C)CO)C[C@H]2C)cc1 do in these assays?
M1 PAM: -5.3; M1 PAM parental: -7.8; M1 ag: -4.4; M1 ag parental: -0.7; CHO-K1 Ca antag: 25.7*; CHRM1 antagonist: 0.4

How did CC(C)c1ccc(C(=O)NNC(=O)c2ccncc2)cc1 do in these assays?
M1 PAM: 6.8; M1 PAM parental: 22.9; M1 ag: -3.0; M1 ag parental: 0.2; CHO-K1 Ca antag: -9.1; CHRM1 antagonist: -5.1

From PubChem
